Rows were chosen to be rich in hits. Some 12% of all compounds tested hit in one or more screens of this group.
JMJD2A Tudor = JMJD2A Tudor domain (human) inhibition. AlphaScreen JMJD2A-Tudor / H3K4me3 peptide binding. Potency, µM (titrated, usually from 114 µM), for the others: at the highest dose activity change, negative = inhibition, hits mostly inhibitors. hit rate 4.4% among 390,000; also: % is scaled to controls: 0 for no effect and ±100 for the full control effect; nearly all actives have a fitted effect of over 50% in size
G9a inh = blocks human histone lysine methyltransferase G9a | Potency, µM (highest dose often 102 µM), inactives show top-dose activity, negative = inhibition, most hits filed as inhibitors | G9a H3K9 monomethylation, AlphaScreen, 2 h | hit rate 8.8% among 350,000 | Q96KQ7 | AID 504332; also: % is scaled to controls: 0 for no effect and ±100 for the full control effect; nearly all actives have a fitted effect of over 75% in size
Target sequence (Q96KQ7 913-1193 limits assumed): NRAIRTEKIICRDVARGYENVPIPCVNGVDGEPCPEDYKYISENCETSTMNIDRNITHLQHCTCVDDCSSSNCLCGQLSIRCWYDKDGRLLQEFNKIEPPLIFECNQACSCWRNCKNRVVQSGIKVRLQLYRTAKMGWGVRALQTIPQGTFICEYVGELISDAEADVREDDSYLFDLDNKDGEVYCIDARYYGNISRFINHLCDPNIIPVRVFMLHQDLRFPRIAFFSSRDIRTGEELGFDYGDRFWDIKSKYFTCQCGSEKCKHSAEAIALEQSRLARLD
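Signal arises when biotinylated H3K9 peptide, once monomethylated, bridges streptavidin donor and antibody-captured acceptor beads. Enzyme at 20 nM was preincubated 15 min with test compounds; peptide 500 nM and SAM 20 uM then reacted for 2 h.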
HP1b chromo inh = HP1-beta chromodomain-methylated histone interaction inhibition; AlphaScreen HP1-beta / biotin-H3K9me3 peptide binding; Potency, µM (titrated, usually from 114 µM), without a hit: top-dose activity change, negative = inhibition, most hits filed as inhibitors; hit rate 0.56% among 390,000; AID 540317; also: nearly all actives have a fitted effect of over 70% in size
Target sequence (P83916 whole entry, looked up): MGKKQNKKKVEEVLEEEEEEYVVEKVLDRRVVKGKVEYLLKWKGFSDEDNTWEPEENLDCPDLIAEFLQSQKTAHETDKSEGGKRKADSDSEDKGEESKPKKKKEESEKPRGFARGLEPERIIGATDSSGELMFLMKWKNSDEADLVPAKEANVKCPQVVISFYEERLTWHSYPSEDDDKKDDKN
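Compound inhibition of the preformed complex between 50 nM HP1-beta and 50 nM biotinylated H3K9me3 peptide was read by AlphaScreen. Buffer was PBS pH 7.4 with 0.01% Tween-20. Incubations ran 30 min at room temperature, with 10 ug/mL donor/acceptor beads.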
Sfp inh = Sfp phosphopantetheinyl transferase inhibition; Q9F4F7; Biochemical Sfp PPTase activity, qHTS; Potency, µM, for the others: largest response in the series, negative = inhibition, usual class: inhibitors; hit rate 3.5% among 310,000; AID 1490;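 also: the enzyme is Sfp with the accession as filed and its product quenches rhodamine fluorescence; 0% = enzyme reaction without inhibitor and -100% = no enzyme wells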
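Reaction rates are the 30-min fluorescence difference (ex 525, em 598 nm) in wells containing 15 nM Sfp, 5 uM rhodamine-CoA and 12.5 uM BHQ-2-YbbR at pH 7.6 with 10 mM MgCl2.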
L3MBTL1 block = inhibitors of human L3MBTL1; Q9Y468; AlphaScreen L3MBTL1–H3K9me1 peptide binding; Potency, µM (doses to about 57.1 µM), for the others: at the top dose activity, negative = inhibition, actives largely listed as inhibitors; hit rate 0.66% among 230,000; also: % is scaled to controls: 0 for no effect and ±100 for the full control effect; nearly all actives have a fitted effect of over 60% in size
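L3MBTL1 50 nM + b-AHA-H3(1-15)K9me1 75 nM, 30 min RT; compound added, 30 min RT; streptavidin donor/Ni-chelate acceptor beads 10 ug/mL each final, 30 min RT dark; AlphaScreen read.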
BAZ2B inh = inhibitors of human BAZ2B bromodomain | AlphaScreen BAZ2B-H3K14Ac peptide displacement | Potency, µM (top dose mostly 114 µM), inactives show at the top dose activity change, negative = inhibition, hits mostly inhibitors | hit rate 4.4% among 360,000; also: % is scaled to controls: 0 for no effect and ±100 for the full control effect; nearly all actives have a fitted effect of over 60% in size
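In this displacement format the biotinylated H3(5-23) peptide acetylated at Lys14 serves as ligand at 50 nM, with BAZ2B at 50 nM in PBS pH 7.4 containing 0.01% Tween-20. Donor and acceptor beads are 10 ug/mL final.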
Numbers without * were called inactive; ? = inconclusive; / = not tested or not shown; [ ] = dose if it differs, or a comment. Calls follow the shape of the dose curve; as a rule, active = well fitted curve in the direction sought with a large enough effect; inconclusive = small, poorly fitted or top-dose-only effect, or another doubt; inactive = no such curve, though single readings can be large; an effect the other way counts as inactive or inconclusive. Potency is read from the fitted curve at half-maximal effect.

SMILES | JMJD2A Tudor | G9a inh | HP1b chromo inh | Sfp inh | L3MBTL1 block | BAZ2B inh
CCSc1nnc(NC(=O)C(CC)(C(F)(F)F)C(F)(F)F)s1 | -30% | 50µM* | 43% | 13% | / | ?
COC(=O)c1ccc(/C=C(/NC(=O)c2ccccc2)C(=O)N2CCOCC2)cc1 | -10% | -3% | 34% | 6% | / | -1%
CN(C)c1ccc(C2C3CCCc4ccccc4C3=NN2C)cc1 (stereo unspecified) | 25µM* | 10µM* | ? | 1% | ? | 32µM*
CCNc1ncc2ncc(=O)n(C[C@H]3CCCO3)c2n1 | / | 4%[12.7 µM] | / | 18% | / | /
C=CCNC(=O)CSc1ccc(Cl)cc1 | -17% | 7%[12.7 µM] | 47% | 16% | 5% | -1%
Cc1ccc(Nc2c(-c3ccc(Br)o3)nc3ccccn23)cc1 | -12% | -13%[59 µM] | 18% | / | / | ?
Fc1ccc(Br)cc1C1C=C(c2ccc(Br)s2)Nc2ncnn21 (stereo unspecified) | ? | 10µM* | 19% | 56µM* | -5% | ?
CCC(C)NCCOc1ccc(Br)cc1 (stereo unspecified) | 3.5µM* | 13µM* | ? | -6% | / | ?
COc1ccc(/C=C2\SC(=S)N(CC(=O)OCC(=O)Nc3ccc(C)cc3Cl)C2=O)cc1 | ? | 14µM* | 5% | -24% | -7% | -26%
CSc1ccccc1C(=O)NCC1CCCO1 (stereo unspecified) | -12% | 0%[59 µM] | 30% | 5% | / | -4%
COc1ccc(OC)c(-n2c(-c3cc(-c4ccco4)[nH]n3)n[nH]c2=S)c1 | ? | 0% | -6% | 17% | -4% | -2%
CCn1cnc2sc(C(=O)N(Cc3ccc(N(C)C)cc3)Cc3ccco3)c(C)c2c1=O | 50µM* | 16µM* | 35µM* | ? | ? | 45µM*
COc1ccc2c(c1)CCC1C2CC[C@@]2(C)C1CC[C@@H]2NCCCCCCN1C(=O)CCC1=O (stereo partly specified) | / | 17%[59 µM] | / | / | / | /
CN(Cc1ccccc1F)C(=O)CN1c2cccc3cccc(c23)S1(=O)=O | -6% | 11%[2.33 µM] | 40% | / | 1% | 8%
COc1ccc(OCC(O)CNC(=O)c2ccc(OC)cc2)cc1 (stereo unspecified) | -23% | -1% | 13% | 10% | 2%[11.4 µM] | -16%
CCNc1ncc2nc(C)c(=O)n(CCOC)c2n1 | / | -1%[0.501 µM] | / | 6% | / | /
Nc1nnc(CC(=O)N/N=C/c2ccc(-c3cccc(C(=O)O)c3)o2)s1 | ? | ? | 8% | 40µM* | / | -23%
CCN(CC(=O)Nc1ccc2c(c1)OCCO2)C(=O)C(C)Oc1ccc(F)cc1 (stereo unspecified) | -16% | / | -2% | / | / | /
C/C=C/C(=O)Nc1cccc(C2=NOC3(C2)C[C@H](C(N)=O)N(C(=O)/C=C/C)C3)c1 (stereo partly specified) | -15% | -3%[59 µM] | 23% | 9% | / | 0%
CCOc1ccccc1C(=O)OCC(=O)Nc1ccc(N2CCCCC2)cc1 | -50%[57.1 µM] | ? | ? | -25% | / | 4%
COc1ccc2c(C)cc(SCC(=O)Nc3cc(C(N)=O)cc(C(N)=O)c3)nc2c1 | -17% | -31% | 38% | 45µM* | -5% | ?
Cc1c(/C=N/NC(=O)CNc2ccccc2)c2ccccn2c1C(=O)c1ccncc1 | -15% | 45µM* | -2% | 19% | -26% | ?
Cc1cccc(C(=O)NC2CCN(C(=O)NCc3ccccc3)CC2)c1 | ? | 11µM* | -38% | 2% | / | -39%
Cc1ccc(CCC(=O)NCc2ccccc2)o1 | -21% | 79µM* | 32% | 5% | -15% | -5%
C#CCOCCOCCOCCNc1nc(N2CCN(C(=O)[C@H](CCCCN)n3cc(CC(C)O)nn3)CC2)nc(N2CCN(C(=O)[C@H](CCCCN)n3cc(CC(C)O)nn3)CC2)n1 (stereo partly specified) | -15% | -3%[2.33 µM] | 38% | / | 8% | -34%
COc1ccc(OC)c2sc(N3CCN(C(=O)c4ccc([N+](=O)[O-])s4)CC3)nc12 | ? | 35µM* | -11% | / | -22% | ?
C/C(=N\Nc1ccc(C(=O)O)cc1)c1ccc2c(c1)Nc1ccccc1S2 | ? | 11µM* | ? | -21% | 28µM* | 50µM*

Bioassay records (PubChem)
